Source: PubChem BioAssay (National Center for Advancing Translational Sciences (NCATS))
Prx2 Sm inh = inhibitors of Schistosoma mansoni peroxiredoxin 2. AID 448. Potency, µM. hit rate 0.07% among 65,000. S. mansoni Prx2 activity coupled to TGR/GSH (TGR is thioredoxin glutathione reductase), NADPH fluorescence loss, qHTS
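qHTS, coupled TGR/Prx2 format; 15 min compound preincubation at RT; reaction started with H2O2 (2.5 mM aliquot); kinetic NADPH fluorescence decrease, ex 365/em 450 nm.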
LT uptake inh = anthrax lethal toxin internalization inhibition | Cells, anthrax lethal toxin internalization, FRET ratio (460/530) | Potency, µM (top dose mostly 40 µM), actives largely listed as inhibitors | hit rate 0.67% among 70,000 | AID 912; further: nearly all actives have a fitted effect of over 50% in size
AmpC inh det = blocks E. coli AmpC beta-lactamase in presence of detergent; P00811; purified AmpC, nitrocefin hydrolysis with detergent; Potency, µM (highest dose often 28.7 µM); hit rate 0.09% among 71,000; AID 584; active means well fitted curve in the direction sought with a large enough effect; inconclusive means small, poorly fitted or top-dose-only effect
Target sequence (P00811 whole entry, looked up): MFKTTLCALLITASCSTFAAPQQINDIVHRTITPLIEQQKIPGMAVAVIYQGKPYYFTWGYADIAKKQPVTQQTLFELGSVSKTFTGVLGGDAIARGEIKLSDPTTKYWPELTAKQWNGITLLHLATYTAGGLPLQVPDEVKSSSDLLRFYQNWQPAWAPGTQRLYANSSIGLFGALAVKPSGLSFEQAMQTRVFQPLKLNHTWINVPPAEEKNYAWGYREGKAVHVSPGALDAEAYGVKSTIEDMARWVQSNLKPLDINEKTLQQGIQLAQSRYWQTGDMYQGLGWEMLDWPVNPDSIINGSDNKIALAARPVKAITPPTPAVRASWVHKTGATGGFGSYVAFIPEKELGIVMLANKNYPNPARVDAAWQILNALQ
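E. coli AmpC (5.3 nM) in 20 mM phosphate pH 7.0 with 0.01% Triton X-100, preincubated 15 min RT with compound; nitrocefin (2 uL of 800 uM stock) hydrolysis followed by 480 nm absorbance every 20 s over 4 min.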
AmpC inh no det = AmpC beta-lactamase inhibition, detergent-free assay; AID 585; Potency, µM (series often up to 28.7 µM); hit rate 1.8% among 71,000; P00811; AmpC nitrocefin hydrolysis, absorbance 480 nm, no detergent
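AmpC, 20 mM phosphate pH 7.0; 15 min cpd preinc, RT; start with nitrocefin (800 uM stock); A480 kinetic read, 20 s intervals, 4 min. No-enzyme wells = negative control.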
Hits are given with their value; i = inactive; ? = inconclusive; nt = not tested or not shown; ! = not confirmed by another sample; [ ] = remark or other dose. A selection: hits, their analogues and other compounds. The true share with any hit is near 2.4%. Unless noted, the call rests on the fitted dose curve.

SMILES	Prx2 Sm inh	LT uptake inh	AmpC inh det	AmpC inh no det
CN(C)[C@H]1C(=O)C(C(=O)NCN2CCCC2)=C(O)[C@]2(O)C(=O)C3=C(O)c4c(O)cccc4[C@](C)(O)[C@H]3C[C@H]12	i	i[8 µM]	i[5.75 µM]	i[5.75 µM]
CC(C)C[C@@H](CC(=O)N[C@@H](CCCN)CC(=O)N[C@@H]1CCNC[C@H]1C(=O)N[C@H](CC(=O)N[C@@H](CCC(=O)O)CC(=O)O)Cc1ccccc1)NC(=O)[C@@H]1CNCC[C@H]1N	i	i	i	i
O=C(Nc1ccccc1)C1=C(O)CC(c2ccoc2)CC1=Nc1ccccc1 (configuration not stated)	nt	?	i	i
CC(C)=CCC/C(C)=C/CO/N=C1/C[C@@H](O)[C@@H](O)[C@@H]2[C@@H]3C(=O)N(Cc4ccc5c(c4)OCO5)C(=O)[C@H]3CC[C@@H]12	nt	i[8 µM]	nt	nt
COc1cccc(C2=NOC(C(=O)N3CCc4ccccc4C3)C2)c1 (configuration not stated)	i	?	i	i
CC1(C(=O)NC2CCCC2)CCC(=O)N1Cc1cccs1 (configuration not stated)	i	i	i	i
CC(C)N(Cc1nc(-c2ccccc2)no1)S(=O)(=O)c1ccccc1	i	?	i	3.98µM[single pt active]
O=C(NCCN1CCCCCC1)c1ccc(CS(=O)(=O)c2ccc(Br)cc2)o1	i	?	i	3.98µM[single pt active]
CCCCCS(=O)(=O)CCCCCCCCCCn1c(-c2ccc(O)cc2)c(C)c2cc(O)ccc21	nt	5.01µM	nt	nt
Nc1ncnc2c1ncn2[C@H]1O[C@@H](C(=O)OCCO)[C@@H](O)[C@H]1O	i	i[8 µM]	i[5.75 µM]	i[5.75 µM]
COc1c(O)cc2oc3cc(O)c(CC=C(C)C)c(O)c3c(=O)c2c1CC=C(C)C	i	?	i	i
Cc1nn2cc(-c3ccc(-c4ccccc4)cc3)nc2s1	i	i	i	13µM
CC(C)[C@H](CO)Nc1nc(Nc2cccc(Cl)c2)c2ncn(C(C)C)c2n1	i	12.6µM	i	i
C[C@H]1[C@H](NC(=O)/C(=N/OC(C)(C)C(=O)O)c2csc(N)n2)C(=O)N1S(=O)(=O)O (stereo in doubt)	i	i[3.58 µM]	0.002µM	0.00079µM
N#C/C(=C\NC(=S)c1ccncc1)c1nc2ccccc2s1	i	i[8 µM]	i[5.75 µM]	i[5.75 µM]
CC(C)C(NS(=O)(=O)c1ccc2c(c1)oc(=O)n2C)C(=O)N1CCN(C2CCCCC2)CC1 (configuration not stated)	i	i	i	i
CC1CCN(c2nnc(N3CCC(C)CC3)c3ccccc23)CC1	i	i	i	3.2µM[single pt active]
O=C(c1ccco1)N1CCN(c2ncccn2)CC1	i	i	i	3.98µM[single pt active]
Cc1nn(C)c(C)c1S(=O)(=O)N1CCCC(C(=O)NC2CCCCCC2)C1 (configuration not stated)	i	i	i	3.98µM[single pt active]
Cc1ccc(-c2nc(CS(=O)CC(=O)NCc3ccccn3)c(C)o2)cc1 (configuration not stated)	i	i	i	3.98µM[single pt active]
O=[N+]([O-])c1ccc(C2=Nn3c(nnc3-c3ccc(Cl)cc3)SC2)o1	i	?	i[5.75 µM]	i[5.75 µM]
COc1cccc(-c2csc(N3CCN(C(=O)C4CCCCC4)CC3)n2)c1	i	10µM	i	i
COc1ccc2c(c1)-c1nc(NC(=O)c3ccco3)sc1CC2	i	i	i	i
FC(F)(F)c1ccc(Cl)cc1	nt	i	i	i
COc1ncc2nc(C)c(=O)n(CCC#N)c2n1	i	i	i	i
SMILES	Prx2 Sm inh	LT uptake inh	AmpC inh det	AmpC inh no det
COc1ccc2cc(C(=O)Nc3c(C)n(C)n(-c4ccccc4)c3=O)sc(=O)c2c1OC	i	i	i	2.5µM[single pt active]
Cc1cc(C)n2nc(S(=O)(=O)NCCc3ccccc3)nc2n1	i	i	i	3.98µM[single pt active]
O=C(Cn1ncc2c(=O)oc3ccccc3c21)NCCC1=CCCCC1	i	i	i	i
CCOC(=O)N/N=C1/C[C@@H](O)[C@@H](O)[C@@H]2[C@@H]3C(=O)N(Cc4ccccc4)C(=O)[C@H]3CC[C@H]12	nt	i[8 µM]	nt	nt
COc1cccc(C2CC(c3cccc(OC)c3)n3nc(N)nc3N2)c1 (configuration not stated)	i	i	i	3.98µM[single pt active]
Cc1sc(NC(=O)c2ccco2)nc1-c1ccc2c(c1)CC(C)N2C(=O)C1CC1 (configuration not stated)	i	10µM	i	i
COc1ccc(C2CC(c3cccc(C)c3)n3nc(N)nc3N2)cc1 (configuration not stated)	i	i	i	3.98µM[single pt active]
Cc1ccsc1C=Nc1ccc(O)cc1	i	?	i	10µM
Cc1ccc(-c2nc(CS(=O)CC(=O)NCCN(CC(C)C)CC(C)C)c(C)o2)cc1 (configuration not stated)	i	i	i	i
CC(=O)OC[C@@H]1O[C@H](C/C=N\O[C@@H](C)CN2CCCc3nc(C)c(C)cc32)C=C[C@@H]1OC(C)=O	nt	i[8 µM]	nt	nt
O=C(NCCN1CCOCC1)c1cc(-c2ccc(Cl)cc2)on1	i	?	i	i
CC(C)Cc1cc(C(=O)Nc2c(F)cc(F)cc2Br)no1	i	i	i	4µM[single pt active]
O=C(Nc1ccccc1)C1=C(O)CC(c2ccco2)CC1=Nc1ccccc1 (configuration not stated)	i	i	i	7.9µM
COC(=O)Cc1ccc(NC(=O)c2ccc(Br)o2)cc1	i	i	i	i
Cc1ccc(-c2nc(CS(=O)CC(=O)NCCN3CCCC3)c(C)o2)cc1 (configuration not stated)	i	i	i	3.98µM[single pt active]
CCCCC(CC)COC(=O)COc1ccc(Cl)cc1Cl (configuration not stated)	nt	nt	i	i
Cc1cc(C(=O)CN2CC(C)OC(C)C2)c(C)n1-c1ccccc1 (configuration not stated)	i	i	i	4µM[single pt active]
CCOc1ccc2[nH]c(C)cc(=O)c2c1	i	i	i	4µM[single pt active]
O=C(O)C(Oc1nc(=S)[nH]c(=S)[nH]1)(c1ccc(Cl)cc1)c1ccc(Cl)cc1	i	i[8 µM]	i[5.75 µM]	i[5.75 µM]
CCCCN(C)Cc1c(C)[nH]c2ccc(OCC)cc2c1=O	i	i	i	4µM[single pt active]
COc1ccc(N2CCN(CCCNC(=O)C3CCCN(S(=O)(=O)c4cnc[nH]4)C3)CC2)cc1 (configuration not stated)	i	?	i	4µM[single pt active]
Cn1c(=O)c2nc(-c3ccc(Cl)cc3Cl)oc2c2ccccc21	i	i	i	2.51µM
COc1ccc(N(CC(=O)N2CCc3ccccc3C2)S(=O)(=O)c2c(C)[nH]c(=O)[nH]c2=O)cc1	i	i	i	4µM[single pt active]
O=C(Cc1ccccc1)Nc1nc(-c2cccs2)cs1	i	?	i	?
CN(C)CCCCl	nt	i	i	i
SMILES	Prx2 Sm inh	LT uptake inh	AmpC inh det	AmpC inh no det
CC(C)=C1CCC(C)CC1=O (configuration not stated)	nt	i	i	i
COC(=O)[C@H]1[C@H](c2ccccc2)C(=O)[C@@]2(O)c3ccccc3O[C@@]12c1ccccc1	nt	i[8 µM]	nt	nt
CCCN1C(=O)c2cc(C(=O)NC3CCCCCC3)ccc2C1O (configuration not stated)	i	i	i	4µM[single pt active]
CNc1ccc2oc(C[C@@H]3O[C@@]4(CC[C@H]3C)O[C@@H]([C@@H](C)C(=O)c3ccc[nH]3)[C@@H](C)C[C@H]4C)nc2c1C(=O)O	i	?	i	i
CCOC(=O)C1CCN(C(=O)CN(c2ccc(OC)cc2)S(=O)(=O)c2c(C)noc2C)CC1	i	i	i	i
C=Cc1ccccc1Cl	nt	i	i	i
OC(COc1ccc(Cl)c2ccccc12)CN1CCN(c2ccccn2)CC1 (configuration not stated)	i	10µM	i	i
O=C(NCCc1ccccc1)C1CCCN(S(=O)(=O)c2cnc[nH]2)C1 (configuration not stated)	i	i	i	i
Cc1ccc(NC(=O)CSc2nnc(Cn3c(=O)sc4ccccc43)n2C)cc1Cl	i	i	i	3.98µM[single pt active]
Cc1nnc(NC(=O)NC(C)N2C(=O)C3C4C=CC(C4)C3C2=O)s1 (configuration not stated)	i	i	i	i
CCOC(=O)c1cnc2c(C(F)(F)F)cccc2c1N1CCOCC1	i	i	i	i
